Measurements reported in publication PMC9911399, “Two distinct binding modes provide the RNA-binding protein RbFox with extraordinary sequence specificity”.
Substitutions are numbered along the chain they refer to; changes in the protein carry UniProt numbers. The full ranking holds about 16,000 sequences; the median of “ka relative to ugcaugu” is about 0.096, and the highest 2% start at about 0.35. The full list was thinned out, with the highest values kept by preference.

T1: RBFOX1 RRM RbFoxmut (Fox-RRM*) (Homo sapiens, UniProt Q9NWB1 109-208, R118D;E147R;N151S;E152T)
T1 sequence: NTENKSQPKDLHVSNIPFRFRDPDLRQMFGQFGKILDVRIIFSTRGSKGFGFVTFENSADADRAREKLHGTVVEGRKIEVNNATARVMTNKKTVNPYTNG

B1: UGAAGGC (DNA:RNA)
RNA: GGGAGACCGGAAUUCAGAUUGUCCUGAAGGCUUAAAUCCCGUCGUAGCCACCA
DNA 1: CAATCTGAATTCCGGTCTCCC
DNA 2: TGGTGGCTACGACGGGATT
B2: AUUUCAU (DNA:RNA)
RNA: GGGAGACCGGAAUUCAGAUUGUCCAUUUCAUUUAAAUCCCGUCGUAGCCACCA
DNA 1: CAATCTGAATTCCGGTCTCCC
DNA 2: TGGTGGCTACGACGGGATT
B3: CACACCG (DNA:RNA)
RNA: B2 RNA with A25C, U26A, U27C, U28A, A30C, U31G
DNA 1: CAATCTGAATTCCGGTCTCCC
DNA 2: TGGTGGCTACGACGGGATT
B4: UGGGUAU (DNA:RNA)
RNA: B2 RNA with A25U, U26G, U27G, U28G, C29U
DNA 1: CAATCTGAATTCCGGTCTCCC
DNA 2: TGGTGGCTACGACGGGATT
B5: GUUCCGU (DNA:RNA)
RNA: B2 RNA with A25G, U28C, A30G
DNA 1: CAATCTGAATTCCGGTCTCCC
DNA 2: TGGTGGCTACGACGGGATT
B6: AUAUCCC (DNA:RNA)
RNA: B2 RNA with U27A, A30C, U31C
DNA 1: CAATCTGAATTCCGGTCTCCC
DNA 2: TGGTGGCTACGACGGGATT
B7: UGAUACC (DNA:RNA)
RNA: B1 RNA with A28U, G29A, G30C
DNA 1: CAATCTGAATTCCGGTCTCCC
DNA 2: TGGTGGCTACGACGGGATT
B8: CCUAGCC (DNA:RNA)
RNA: B1 RNA with U25C, G26C, A27U, G30C
DNA 1: CAATCTGAATTCCGGTCTCCC
DNA 2: TGGTGGCTACGACGGGATT
B9: GGAAGUC (DNA:RNA)
RNA: B1 RNA with U25G, G30U
DNA 1: CAATCTGAATTCCGGTCTCCC
DNA 2: TGGTGGCTACGACGGGATT
B10: UGGUACC (DNA:RNA)
RNA: B1 RNA with A27G, A28U, G29A, G30C
DNA 1: CAATCTGAATTCCGGTCTCCC
DNA 2: TGGTGGCTACGACGGGATT
B11: GUCCUUG (DNA:RNA)
RNA: B2 RNA with A25G, U27C, U28C, C29U, A30U, U31G
DNA 1: CAATCTGAATTCCGGTCTCCC
DNA 2: TGGTGGCTACGACGGGATT
B12: UUGUCCG (DNA:RNA)
RNA: B2 RNA with A25U, U27G, A30C, U31G
DNA 1: CAATCTGAATTCCGGTCTCCC
DNA 2: TGGTGGCTACGACGGGATT
B13: UGGUACG (DNA:RNA)
RNA: B1 RNA with A27G, A28U, G29A, G30C, C31G
DNA 1: CAATCTGAATTCCGGTCTCCC
DNA 2: TGGTGGCTACGACGGGATT
B14: UUGUUCG (DNA:RNA)
RNA: B2 RNA with A25U, U27G, C29U, A30C, U31G
DNA 1: CAATCTGAATTCCGGTCTCCC
DNA 2: TGGTGGCTACGACGGGATT
B15: CGGUACG (DNA:RNA)
RNA: B2 RNA with A25C, U26G, U27G, C29A, A30C, U31G
DNA 1: CAATCTGAATTCCGGTCTCCC
DNA 2: TGGTGGCTACGACGGGATT
B16: GUAACCG (DNA:RNA)
RNA: B2 RNA with A25G, U27A, U28A, A30C, U31G
DNA 1: CAATCTGAATTCCGGTCTCCC
DNA 2: TGGTGGCTACGACGGGATT
B17: UGAUCUC (DNA:RNA)
RNA: B1 RNA with A28U, G29C, G30U
DNA 1: CAATCTGAATTCCGGTCTCCC
DNA 2: TGGTGGCTACGACGGGATT
B18: UGCUGAG (DNA:RNA)
RNA: B1 RNA with A27C, A28U, G30A, C31G
DNA 1: CAATCTGAATTCCGGTCTCCC
DNA 2: TGGTGGCTACGACGGGATT
B19: GAAAUGU (DNA:RNA)
RNA: B1 RNA with U25G, G26A, G29U, C31U
DNA 1: CAATCTGAATTCCGGTCTCCC
DNA 2: TGGTGGCTACGACGGGATT
B20: CCGAAUG (DNA:RNA)
RNA: B1 RNA with U25C, G26C, A27G, G29A, G30U, C31G
DNA 1: CAATCTGAATTCCGGTCTCCC
DNA 2: TGGTGGCTACGACGGGATT
B21: CGAUUGU (DNA:RNA)
RNA: B1 RNA with U25C, A28U, G29U, C31U
DNA 1: CAATCTGAATTCCGGTCTCCC
DNA 2: TGGTGGCTACGACGGGATT
B22: CGUCGUU (DNA:RNA)
RNA: B2 RNA with A25C, U26G, U28C, C29G, A30U
DNA 1: CAATCTGAATTCCGGTCTCCC
DNA 2: TGGTGGCTACGACGGGATT
B23: CGAAUGU (DNA:RNA)
RNA: B1 RNA with U25C, G29U, C31U
DNA 1: CAATCTGAATTCCGGTCTCCC
DNA 2: TGGTGGCTACGACGGGATT
B24: CGAAUUG (DNA:RNA)
RNA: B1 RNA with U25C, G29U, G30U, C31G
DNA 1: CAATCTGAATTCCGGTCTCCC
DNA 2: TGGTGGCTACGACGGGATT
B25: GAAUGUU (DNA:RNA)
RNA: B2 RNA with A25G, U26A, U27A, C29G, A30U
DNA 1: CAATCTGAATTCCGGTCTCCC
DNA 2: TGGTGGCTACGACGGGATT
B26: CGAAAUG (DNA:RNA)
RNA: B1 RNA with U25C, G29A, G30U, C31G
DNA 1: CAATCTGAATTCCGGTCTCCC
DNA 2: TGGTGGCTACGACGGGATT
B27: GAUGUUU (DNA:RNA)
RNA: B2 RNA with A25G, U26A, U28G, C29U, A30U
DNA 1: CAATCTGAATTCCGGTCTCCC
DNA 2: TGGTGGCTACGACGGGATT
B28: CCCCGAA (DNA:RNA)
RNA: B2 RNA with A25C, U26C, U27C, U28C, C29G, U31A
DNA 1: CAATCTGAATTCCGGTCTCCC
DNA 2: TGGTGGCTACGACGGGATT
B29: GGAAUGU (DNA:RNA)
RNA: B1 RNA with U25G, G29U, C31U
DNA 1: CAATCTGAATTCCGGTCTCCC
DNA 2: TGGTGGCTACGACGGGATT
B30: GUAAUGU (DNA:RNA)
RNA: B1 RNA with U25G, G26U, G29U, C31U
DNA 1: CAATCTGAATTCCGGTCTCCC
DNA 2: TGGTGGCTACGACGGGATT
B31: CACAGAG (DNA:RNA)
RNA: B1 RNA with U25C, G26A, A27C, G30A, C31G
DNA 1: CAATCTGAATTCCGGTCTCCC
DNA 2: TGGTGGCTACGACGGGATT

What follows are binders tested against T1, RBFOX1 RRM RbFoxmut (Fox-RRM*) (assay: EMSA; HiTS-Eq, 1 nM pool, 10 min; buffer printed only for the single-RNA assays: 10 mM Tris pH 7.5, 150 mM NaCl, 3.4 mM EDTA, 0.001% NP-40, 30 C). Conditions: tags: His6 N-terminal (pET28a); label: 5' 32P.
Procedure, shortened: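 Relative association constants, normalised to the cognate motif, were derived by comparing read counts of each RNA species with those of the control reaction. The RNA sequenced was the free fraction, separated by 8% native PAGE after a 10 min equilibration in 50 µL of 1 nM 5′-radiolabelled RNA (7 randomized nucleotides) with increasing concentrations of purified wild-type or mutant RbFox RRM.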

Row | Binder | binding signal
1 | B1 | 0.0677 KA relative to UGCAUGU
2 | B2 | 0.12 KA relative to UGCAUGU
3 | B3 | 0.12 KA relative to UGCAUGU
4 | B4 | 0.172 KA relative to UGCAUGU
5 | B5 | 0.127 KA relative to UGCAUGU
6 | B6 | 0.0954 KA relative to UGCAUGU
7 | B7 | 0.103 KA relative to UGCAUGU
8 | B8 | 0.149 KA relative to UGCAUGU
9 | B9 | 0.111 KA relative to UGCAUGU
10 | B10 | 0.133 KA relative to UGCAUGU
11 | B11 | 0.116 KA relative to UGCAUGU
12 | B12 | 0.188 KA relative to UGCAUGU
13 | B13 | 0.367 KA relative to UGCAUGU
14 | B14 | 0.463 KA relative to UGCAUGU
15 | B15 | 0.24 KA relative to UGCAUGU
16 | B16 | 0.114 KA relative to UGCAUGU

Row | Binder | binding signal
17 | B17 | 0.0775 KA relative to UGCAUGU
18 | B18 | 0.102 KA relative to UGCAUGU
19 | B19 | 0.0843 KA relative to UGCAUGU
20 | B20 | 1.39 KA relative to UGCAUGU
21 | B21 | 0.206 KA relative to UGCAUGU
22 | B22 | 0.108 KA relative to UGCAUGU
23 | B23 | 1.07 KA relative to UGCAUGU
24 | B24 | 0.141 KA relative to UGCAUGU
25 | B25 | 0.884 KA relative to UGCAUGU
26 | B26 | 0.101 KA relative to UGCAUGU
27 | B27 | 0.125 KA relative to UGCAUGU
28 | B28 | 0.136 KA relative to UGCAUGU
29 | B29 | 0.959 KA relative to UGCAUGU
30 | B30 | 0.154 KA relative to UGCAUGU
31 | B31 | 0.124 KA relative to UGCAUGU
